According to PubChem BioAssay AID1159580 (chemical genetic matrix, 2015):
“And” between values parts separate entries of the source, which are not always exact repeats. Equal values may be shown once. The campaign covered roughly 5,500 compounds. About 2,000 (36%) were called active. Inconclusive results (about 18%) are left out. Rule as the data show it: active = normalized growth mostly below about 0.91 (no sharp cut-off); inconclusive = no clear call, values can overlap the other calls; inactive = mostly above about 0.92. The list shows a part of the results.

Assay: chemical genetic growth profiling, strain panel (AID 1159580);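 also: tested at 20 µM; growth read once vehicle control cultures reached saturation at 30 °C; 1 = growth at the plate median or of vehicle wells; lower values mean less growth of the strain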
Settings: growth OD

Measured: normalized growth

CCCC(C(=O)OCCN(CC)CC)(c1ccccc1)c1ccccc1
inactive: S. cerevisiae deletion strains, locus YJR075W, strain HOC1, active compounds read low 1 and 0.971 | S. cerevisiae deletion strains, locus YKL009W, strain mrt4, active compounds read low 0.982 | S. cerevisiae deletion strains, locus YKL068W, active compounds read low 0.995 | S. cerevisiae deletion strains, locus YKL085W, strain MDH1 (second series), active compounds read low 0.99 | S. cerevisiae deletion strains, locus YKL085W, strain MDH1, active compounds read low 0.99 | S. cerevisiae deletion strains, locus YKL160W, strain elf1, active compounds read low 0.982 | S. cerevisiae deletion strains, locus YKL190W, strain CNB1, active compounds read low 0.995 | S. cerevisiae deletion strains, locus YKR001C, strain vps1, active compounds read low 0.999 | S. cerevisiae deletion strains, locus YKR026C, strain gcn3, active compounds read low 1 | S. cerevisiae deletion strains, locus YKR091W, strain srl3, active compounds read low 1 | S. cerevisiae deletion strains, locus YLL001W, strain dnm1, active compounds read low 0.998 | S. cerevisiae deletion strains, locus YLL026W, active compounds read low 1.01 | S. cerevisiae deletion strains, locus YLL041C, strain sdh2, active compounds read low 1 | S. cerevisiae deletion strains, locus YLR027C, strain aat2, active compounds read low 1 | S. cerevisiae deletion strains, locus YLR039C, strain RIC1, active compounds read low 1.16 | S. cerevisiae deletion strains, locus YLR058C, strain SHM2, active compounds read low 1.01 | S. cerevisiae deletion strains, locus YLR102C, strain apc9, active compounds read low 0.994 | S. cerevisiae deletion strains, locus YLR113W, strain HOG1, active compounds read low 0.966 | S. cerevisiae deletion strains, locus YLR221C, strain rsa3, active compounds read low 0.991 | S. cerevisiae deletion strains, locus YLR258W, strain gsy2, active compounds read low 0.989 | S. cerevisiae deletion strains, locus YLR262C, strain YPT6 (second series), active compounds read low 1.12 | S. cerevisiae deletion strains, locus YLR262C, strain YPT6, active compounds read low 1.25 | S. cerevisiae deletion strains, locus YLR268W, strain sec22, active compounds read low 0.977 | S. cerevisiae deletion strains, locus YLR320W, strain mms22, active compounds read low 0.968 | S. cerevisiae deletion strains, locus YLR330W, strain CHS5, active compounds read low 1.01 | S. cerevisiae deletion strains, locus YLR342W, strain FKS1 (second series), active compounds read low 0.941 | S. cerevisiae deletion strains, locus YLR342W, strain FKS1, active compounds read low 0.999 | S. cerevisiae deletion strains, locus YLR357W, strain rsc2, active compounds read low 0.935 | S. cerevisiae deletion strains, locus YLR370C, strain arc18, active compounds read low 1 | S. cerevisiae deletion strains, locus YLR371W, strain rom2, active compounds read low 0.985 | S. cerevisiae deletion strains, locus YLR384C, strain iki3, active compounds read low 1.01 | S. cerevisiae deletion strains, locus YLR418C, strain cdc73, active compounds read low 0.883 | S. cerevisiae deletion strains, locus YML016C, strain PPZ1, active compounds read low 1.01 | S. cerevisiae deletion strains, locus YML032C, strain rad52, active compounds read low 0.989 | S. cerevisiae deletion strains, locus YML120C, strain ndi1, active compounds read low 0.989 | S. cerevisiae deletion strains, locus YML124C, strain tub3, active compounds read low 0.995 | S. cerevisiae deletion strains, locus YMR058W, strain fet3, active compounds read low 1 | S. cerevisiae deletion strains, locus YMR078C, strain ctf18, active compounds read low 0.99 | S. cerevisiae deletion strains, locus YMR125W, strain sto1, active compounds read low 1.01 | S. cerevisiae deletion strains, locus YMR129W, active compounds read low 0.983 | S. cerevisiae deletion strains, locus YMR205C, strain PFK2, active compounds read low 0.972 | S. cerevisiae deletion strains, locus YMR223W, strain ubp8, active compounds read low 0.967 | S. cerevisiae deletion strains, locus YMR231W, strain pep5, active compounds read low 1.01 | S. cerevisiae deletion strains, locus YMR263W, strain SAP30, active compounds read low 1 | S. cerevisiae deletion strains, locus YMR307W, strain GAS1, active compounds read low 1.03 | S. cerevisiae deletion strains, locus YNL067W, strain RPL9B, active compounds read low 0.996 | S. cerevisiae deletion strains, locus YNL071W, strain lat1, active compounds read low 0.957 | S. cerevisiae deletion strains, locus YNL128W, strain TEP1, active compounds read low 0.992 | S. cerevisiae deletion strains, locus YNL153C, strain GIM3, active compounds read low 1.02 and 1.01 | S. cerevisiae deletion strains, locus YNL183C, strain NPR1, active compounds read low 0.946 | S. cerevisiae deletion strains, locus YNL197C, strain WHI3, active compounds read low 1.01 | S. cerevisiae deletion strains, locus YNL209W, strain ssb2, active compounds read low 1.02 | S. cerevisiae deletion strains, locus YNL224C, strain SQS1, active compounds read low 1.02 | S. cerevisiae deletion strains, locus YNL233W, strain BNI4, active compounds read low 1.01 | S. cerevisiae deletion strains, locus YNL248C, strain rpa49, active compounds read low 0.989 | S. cerevisiae deletion strains, locus YNL250W, strain rad50, active compounds read low 0.981 | S. cerevisiae deletion strains, locus YNL271C, strain bni1, active compounds read low 0.994 | S. cerevisiae deletion strains, locus YNL298W, strain CLA4, active compounds read low 0.989 | S. cerevisiae deletion strains, locus YNL307C, strain MCK1, active compounds read low 0.983 | S. cerevisiae deletion strains, locus YNL322C, strain KRE1 (second series), active compounds read low 1.01 | S. cerevisiae deletion strains, locus YNL322C, strain KRE1, active compounds read low 0.985 | S. cerevisiae deletion strains, locus YNR049C, strain mso1, active compounds read low 1.01 | S. cerevisiae deletion strains, locus YNR052C, strain pop2, active compounds read low 0.986 | S. cerevisiae deletion strains, locus YOL006C, strain TOP1, active compounds read low 1.05 | S. cerevisiae deletion strains, locus YOL012C, strain htz1 0.951 | S. cerevisiae deletion strains, locus YOL147C, strain pex11, active compounds read low 0.995 | S. cerevisiae deletion strains, locus YOR001W, strain rrp6, active compounds read low 0.977 | S. cerevisiae deletion strains, locus YOR061W, strain CKA2, active compounds read low 1.01 | S. cerevisiae deletion strains, locus YOR069W, strain VPS5, active compounds read low 1 | S. cerevisiae deletion strains, locus YOR070C, strain gyp1, active compounds read low 1 | S. cerevisiae deletion strains, locus YOR080W, strain dia2, active compounds read low 0.993 | S. cerevisiae deletion strains, locus YOR083W, strain WHI5 (second series), active compounds read low 0.993 | S. cerevisiae deletion strains, locus YOR083W, strain WHI5, active compounds read low 0.983 | S. cerevisiae deletion strains, locus YOR106W, strain vam3, active compounds read low 0.979 | S. cerevisiae deletion strains, locus YOR136W, strain idh2, active compounds read low 0.993 | S. cerevisiae deletion strains, locus YOR144C, strain elg1, active compounds read low 0.989 | S. cerevisiae deletion strains, locus YOR184W, strain ser1, active compounds read low 0.99 | S. cerevisiae deletion strains, locus YOR231W, strain MKK1, active compounds read low 0.98 | S. cerevisiae deletion strains, locus YOR265W, strain rbl2, active compounds read low 1.01 | S. cerevisiae deletion strains, locus YOR270C, strain vph1, active compounds read low 0.942 | S. cerevisiae deletion strains, locus YOR290C, strain snf2, active compounds read low 0.998 | S. cerevisiae deletion strains, locus YOR316C, strain cot1, active compounds read low 1 | S. cerevisiae deletion strains, locus YPL051W, strain arl3, active compounds read low 0.972 | S. cerevisiae deletion strains, locus YPL055C, strain LGE1, active compounds read low 1.01 | S. cerevisiae deletion strains, locus YPL078C, strain atp4, active compounds read low 0.998 | S. cerevisiae deletion strains, locus YPL106C, strain sse1, active compounds read low 1.02 | S. cerevisiae deletion strains, locus YPL240C, strain hsp82, active compounds read low 0.998 | S. cerevisiae deletion strains, locus YPL241C, strain CIN2, active compounds read low 1 | S. cerevisiae deletion strains, locus YPL256C, strain CLN2, active compounds read low 0.994 | S. cerevisiae deletion strains, locus YPR119W, strain clb2, active compounds read low 0.996 | S. cerevisiae deletion strains, locus YPR141C, strain kar3, active compounds read low 0.996 | S. cerevisiae deletion strains, locus YPR163C, strain tif3, active compounds read low 0.995 | S. cerevisiae deletion strains, locus YPR167C, strain met16, active compounds read low 0.993 | S. cerevisiae deletion strains, strain wtn01, active compounds read low 0.974 | S. cerevisiae strains, strain wild type, active compounds read low 1.01
